Assay outcomes: PubChem BioAssay, National Center for Advancing Translational Sciences (NCATS)
Shown are actives, neighbours in structure and some others; about 0.8% of the full set was active somewhere.
PI4K2A inh: inhibitors of human PI4K2A. Q9BTU6. purified PI4K2A, ADP-Glo luminescence, 1 h; active compounds read low. activity change, negative = inhibition, % at 76.9 µM. 420,000 compounds, 0.13% hits; in the data active = activity change below about -50%; inconclusive = mostly about -30% to -49%
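ADP-Glo luminescence measured ADP generated by PI4K2A enzyme (4 ug/mL before mixing) with 1.2 mM PI substrate (pre-mix) and 300 microM ATP (pre-mix). Tris pH7.5 buffer with MgCl2, Triton X-100; 1 h reaction at ambient temperature.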
PGK inhibitor: inhibitors of T. brucei phosphoglycerate kinase; P07378; PGK/GAPDH coupled, Kinase-Glo luminescence, 60 min; Potency, µM (doses to about 57.5 µM), usual class: inhibitors; 380,000 compounds, 0.043% hits; also: nearly all actives have a fitted effect of over 60% in size
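Luminescent ATP detection (Kinase-Glo Plus) follows a 60-minute room-temperature incubation, with wells lacking PGK as controls. Buffer: 100 mM TEA (pH 7.6), 5 mM MgCl2, 0.01% Tween-20. Coupling enzyme GAPDH (100 nM final) supplies unstable 1,3-BPG in-well.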
TDP1 inh: TDP1 (human) enzyme inhibition; Q9NUW8; recombinant TDP1, AlphaScreen DNA substrate cleavage; Potency, µM (top dose mostly 130 µM), most hits filed as inhibitors; 350,000 compounds, 0.28% hits; also: nearly all actives have a fitted effect of over 40% in size
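Compounds were preincubated with Tdp1 (1 nM final) for 15 min at room temperature before substrate (15 nM final) started a 5 min reaction; beads (10 ug/ml final) were then added for 10 min before AlphaScreen detection.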
FEN1 inh: human FEN1 inhibition; P39748; Recombinant FEN1 flap cleavage, fluorescence, 15 min; Potency, µM (top dose mostly 114 µM), most hits filed as inhibitors; 390,000 compounds, 0.35% hits; AID 588795; also: nearly all actives have a fitted effect of over 65% in size
Target sequence (P39748 whole entry, looked up): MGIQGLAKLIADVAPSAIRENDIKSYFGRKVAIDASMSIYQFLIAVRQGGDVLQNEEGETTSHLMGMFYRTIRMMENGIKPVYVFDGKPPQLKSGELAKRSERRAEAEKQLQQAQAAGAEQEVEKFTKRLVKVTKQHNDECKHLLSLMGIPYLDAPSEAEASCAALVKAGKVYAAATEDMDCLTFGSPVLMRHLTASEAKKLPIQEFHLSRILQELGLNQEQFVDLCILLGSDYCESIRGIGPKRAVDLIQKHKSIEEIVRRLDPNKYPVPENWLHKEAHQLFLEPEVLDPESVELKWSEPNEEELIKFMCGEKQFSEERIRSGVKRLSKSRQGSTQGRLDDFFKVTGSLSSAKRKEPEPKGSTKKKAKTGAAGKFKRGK
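Potency values derive from four-parameter Hill fits of normalized qHTS data. The reaction used 10 nM FEN1 preincubated 15 min at room temperature with compound, then 50 nM DNA substrate, read at 0 and 15 min.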
Tb PFK block: T. brucei PFK enzyme inhibition; T. brucei PFK, ADP-Glo luminescence; O15648; 330,000 compounds, 0.17% hits; AID 485367; Potency, µM (highest dose often 57.5 µM), most hits filed as inhibitors; also: nearly all actives have a fitted effect of over 60% in size
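Luminescent ADP detection (ADP-Glo, two-step: ATP depletion then ADP-to-ATP conversion for luciferase) reported PFK activity after 45 min room-temperature reaction of 1.25 nM enzyme with 0.5 mM F6P and 0.1 mM ATP at pH 8.0.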
APEX1 inh: APE1 (human) endonuclease inhibition; recombinant APE1, TAMRA/BHQ-2 abasic DNA cleavage fluorescence; Potency, µM (top dose mostly 65.8 µM), most hits filed as inhibitors; 350,000 compounds, 0.35% hits; AID 2517; also: nearly all actives have a fitted effect of over 55% in size
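Quantitative HTS: incision of a TAMRA/BHQ-2 double-stranded substrate bearing a tetrahydrofuran abasic site by 0.75 nM APE1 raises fluorescence. Substrate 50 nM final, added after 15 min compound preincubation at room temperature; progress as third-minus-first kinetic read difference.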
A number is an active result; i = inactive; ? = inconclusive; nt = no result given; + = active, no number. Unless noted, calls follow the shape of the dose curve; as a rule, active = well fitted curve in the direction sought with a large enough effect; inconclusive = small, poorly fitted or top-dose-only effect, or another doubt; inactive = no such curve, though single readings can be large; an effect the other way counts as inactive or inconclusive.

SMILES	PI4K2A inh	PGK inhibitor	TDP1 inh	FEN1 inh	Tb PFK block	APEX1 inh
Clc1c(Cl)c(Cl)c(Cl)c(Cl)c1Cl	nt	nt	i	nt	nt	i
Cc1ccc(N2C(=O)NC(=O)/C(=C\c3cc(C)n(-c4cc(C(=O)O)cc(C(=O)O)c4)c3C)C2=O)cc1	i	?	nt	56µM	i	i
O=C1C(=O)c2ccccc2-c2ccccc21	?	?	i	i	i	?
CCCCNC(=O)c1c(N)n(CCCOC)c2nc3ccccc3nc12	-58	i	nt	?	i	i
Cc1cc(NC(=O)COC(=O)c2c(C)nn(Cc3ccccc3)c2C)no1	i	i	i	i	i	i
CN(C)C(CSC(N)=O)CSC(N)=O	nt	nt	i	nt	nt	i
C=C1CCC(O)C/C1=C\C=C1/CCCC2(C)C1CCC2C(C)CCCC(C)C (configuration not stated)	nt	nt	i	nt	nt	i
NC(N)=Nc1ccc2[nH]c3c(c2c1)C[C@]1(O)[C@@H]2Cc4ccc(O)c5c4[C@]1(CCN2CC1CC1)[C@@H]3O5	nt	nt	i	nt	nt	i
c1c[nH]cn1	nt	nt	i	nt	nt	i
COc1ccccc1N1C(=O)NC(=O)/C(=C/c2ccc3c(c2)Cc2ccccc2-3)C1=O	i	i	nt	79µM	i	i
[Cl][In]([Cl])[Cl]	+	nt	0.5µM	?	nt	i
COc1ccc(OC)c(N2C(=O)/C(=C/c3ccco3)C(=O)NC2=S)c1	?	3.5µM	nt	8.9µM	?	0.095µM
COC(=O)[C@@H]1[C@H]2CC[C@@H](C[C@H]1OC(=O)c1ccccc1)N2C	nt	nt	nt	nt	nt	i
CCC(C=C[C@@H]1OC(=O)C=C[C@H]1C)=C[C@H](C)CC=CC(C)=C[C@@H](C)C(=O)[C@@H](C)[C@H](O)[C@@H](C)CC(C)=CC(=O)O	nt	nt	1.3µM	nt	nt	?
CCOc1ccc2cc(C#N)c(=O)oc2c1	nt	nt	i	nt	nt	i
Cc1cc(NC(=O)CCl)no1	i	i	i	i	i	i
CCC(=O)Nc1ccc(N2CCN(CC)CC2)c(Cl)c1	i	i	i	i	i	i
O=C1NC(=O)C(=Cc2ccc(-c3ccc(F)cc3O)o2)C(=O)N1	?	i	nt	18µM	?	i
O=C(O)CCC(=O)NCCC1=c2ccccc2=N/C1=C\c1c(O)n(Cc2ccc(F)cc2)c(=S)[nH]c1=O	i	i	35µM	i	?	i
O=Cc1ccc2c(c1)OCO2	nt	nt	i	nt	nt	i
O=C1NC(=O)C(=Cc2ccc(-c3ccc(Cl)cc3)o2)C(=O)N1	i	i	nt	18µM	i	i
COCCCNC(=O)c1c(NC(=O)c2ccco2)n(Cc2ccccc2)c2nc3ccccc3nc12	-57	i	i	i	i	i
O=C1NC(=S)N(c2ccc(F)cc2)C(=O)/C1=C/c1ccco1	nt	nt	nt	nt	6.7µM	0.21µM
CCN(CC)CCOC(=O)c1ccc(N=Cc2c(O)[nH]c(=O)[nH]c2=O)cc1	i	i	i	i	i	i
C[C@]12CCC3C(CC[C@H]4C[C@H](O)CC[C@]34C)[C@@H]1CC[C@@H]2C(=O)CO (some centres not stated)	nt	nt	i	nt	nt	i
SMILES	PI4K2A inh	PGK inhibitor	TDP1 inh	FEN1 inh	Tb PFK block	APEX1 inh
O=C1NC(=S)N(c2ccc(F)cc2)C(=O)/C1=C\c1ccoc1	?	10µM	nt	7.9µM	i	?
Cc1ccc(N2C(=O)NC(=O)/C(=C/c3ccc(-c4ccc(C(=O)O)c(Cl)c4)o3)C2=O)cc1	i	i	20µM	?	i	?
CCOc1ccc(N2C(=O)/C(=C/c3ccc(C)o3)C(=O)NC2=S)cc1	i	?	nt	22µM	i	i
O=C1NC(=O)C(=Cc2ccco2)C(=O)N1	i	11µM	nt	?	nt	nt
C[C@]12CC[C@H]3[C@@H](CC[C@@]45O[C@H]4C(O)=C(C#N)C[C@]35C)[C@H]1CC[C@H]2O	i	nt	nt	nt	nt	nt
C[N+]1([O-])CCC[C@@H]1c1cccnc1 (some centres not stated)	nt	nt	i	nt	nt	i
